From PubChem BioAssay (NCATS)
Records with an inconclusive call do not appear. Where a call stands in place of a potency, no number is given. The source made the active and inactive calls. The call rests on the fitted dose curve; in most records, active means well fitted cell-killing curve with a large enough effect; inconclusive means small, poorly fitted or top-dose-only effect; inactive means flat fitted curve, though single readings scatter.

experiment: qHTS of pediatric cancer cell lines to identify multiple opportunities for drug repurposing: Primary screen for control Hh wild type fibroblast cells (AID 1347106); details: Hh wild-type fibroblast viability, CellTiter-Glo luminescence, 48 h; series mostly up to 46 µM; further: nearly all actives have a fitted effect of over 55% in size
Method in brief: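 Viability after 48 h compound treatment at 37C, 500-1,000 cells/well, read as ATP luminescence with CellTiter-Glo. Primary screens used 11-point (MIPE, 0.78 nM-46 µM) or 8-point (NPC, 0.59 nM-46 µM) final concentrations; follow-up screens used 11-point dilutions.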
Potency means the concentration at half of the fitted maximal effect.

Structure (SMILES) | Potency
Nc1nc2ncc(CNc3ccc(C(=O)N[C@@H](CCC(=O)O)C(=O)O)cc3)nc2c(=O)[nH]1 | inactive
CC(C)NC[C@@H](O)COc1cccc2ccccc12 | inactive
CN1C(CCl)Nc2cc(Cl)c(S(N)(=O)=O)cc2S1(=O)=O (stereo not drawn) | inactive
Cc1ccnc(NS(=O)(=O)c2ccc(N)cc2)n1 | inactive
COc1cccc2c1C(=O)c1c(O)c3c(c(O)c1C2=O)C[C@@](O)(C(C)=O)C[C@@H]3O[C@H]1C[C@H](N)[C@H](O)[C@H](C)O1 | 16.8 µM (active)
C[C@]12CCC(=O)C=C1[C@@H]1C[C@@H]1[C@H]1[C@@H]3[C@@H]4C[C@@H]4[C@@]4(CCC(=O)O4)[C@@]3(C)CC[C@@H]12 | inactive
CCOC(=O)OC(C)OC1=C(C(=O)Nc2ccccn2)N(C)S(=O)(=O)c2ccccc21 (stereo not drawn) | inactive
C[C@H]1[C@H](NC(=O)/C(=N/OC(C)(C)C(=O)O)c2csc(N)n2)C(=O)N1S(=O)(=O)O (stereo in doubt) | inactive
N[C@@H](CCC(=O)N[C@@H](CS)C(=O)NCC(=O)O)C(=O)O | inactive
C[C@]12CC[C@H]3[C@@H](CCC4=CC(=O)CC[C@@]43C)[C@@H]1CC[C@@H]2C(=O)CO | inactive
CC(O)C(=O)O (stereo not drawn) | inactive
Cc1ccc(C(=O)C(C)CN2CCCCC2)cc1 (stereo not drawn) | inactive
O=C(O)CNC(=O)c1ccccc1 | inactive
Cc1cc2c(cc1CC(=O)c1sccc1S(=O)(=O)Nc1onc(C)c1Cl)OCO2 | inactive
CCCCCC=CCC=CCCCCCCCC(=O)OCC | inactive
CC(C)N=C(N)/N=C(\N)Nc1ccc(Cl)cc1 | inactive
CC(O)(P(=O)(O)O)P(=O)(O)O | inactive
CC1(C)O[C@@H]2C[C@H]3[C@@H]4C[C@H](F)C5=CC(=O)C=C[C@]5(C)[C@H]4[C@@H](O)C[C@]3(C)[C@]2(C(=O)CO)O1 | inactive
CC(C)(CO)[C@@H](O)C(=O)NCCCO | inactive

Structure (SMILES) | Potency
Cc1c(C)n(CCN(C)C)c2ccc(C(=O)OCCN(C)C)cc12 | inactive
CC1=C(C(=O)O)N2C(=O)[C@@H](NC(=O)[C@H](N)c3ccc(O)cc3)[C@H]2SC1 | inactive
CCN(CCCCOC(=O)c1ccc(OC)c(OC)c1)C(C)Cc1ccc(OC)cc1 (stereo not drawn) | inactive
CCCOC(C(=O)OC1CCN(C)CC1)(c1ccccc1)c1ccccc1 | inactive
NC(CS)C(=O)O (stereo not drawn) | inactive
CN(C(=O)CN(CCO)CC(=O)N(C)C(C)(C)Cc1ccccc1)C(C)(C)Cc1ccccc1 | inactive
NC[C@H]1O[C@H](O[C@H]2[C@H](O)[C@@H](O[C@H]3O[C@H](CO)[C@@H](O)[C@H](N)[C@H]3O)[C@H](N)C[C@@H]2N)[C@H](N)[C@@H](O)[C@@H]1O | inactive
CCOC(=O)/C=C(C)/C=C/C=C(C)/C=C/c1c(C)cc(OC)c(C)c1C | inactive
CCCCc1nc(Cl)c(CO)n1Cc1ccc(-c2ccccc2-c2nn[nH]n2)cc1 | inactive
CN(C)CC/C=C1/c2ccccc2COc2ccc(CC(=O)O)cc21 | inactive
COc1cc(N)c(Cl)cc1C(=O)NC1CCN(CCCOc2ccc(F)cc2)CC1OC (stereo not drawn) | inactive
C[C@@H](CN(C)C)CN1c2ccccc2Sc2ccccc21 | inactive
O=C1OC2(c3ccc(O)cc3Oc3cc(O)ccc32)c2ccccc21 | inactive
CN1CCC[C@@H]1c1cccnc1 | inactive
O=C(COc1ccc(Cl)cc1)N1CCN(Cc2ccc3c(c2)OCO3)CC1 | inactive
CCCC(=O)Nc1ccc(OCC(O)CNC(C)C)c(C(C)=O)c1 (stereo not drawn) | inactive
CN=C(NC#N)NCCSCc1csc(N=C(N)N)n1 | inactive
NC(=O)c1cc[n+](CC2=C(C(=O)[O-])N3C(=O)[C@@H](NC(=O)Cc4cccs4)[C@H]3SC2)cc1 | inactive
Cc1cc(O)c(C(C)C)cc1Cl | inactive
